Assay outcomes deposited in PubChem by National Center for Advancing Translational Sciences (NCATS).
An excerpt weighted towards active compounds, which were near 14% of everything screened.
HSD17B inhib – qHTS Assay for Inhibitors of HSD17B4, hydroxysteroid (17-beta) dehydrogenase 4. 75,000 compounds, 7.6% hits. Potency, µM (highest dose often 57.1 µM), hits mostly inhibitors. recombinant HSD17B10, NADH fluorescence kinetic. 3-hydroxyacyl-CoA dehydrogenase type-2 (Homo sapiens), Q99714;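 further: the protocol describes HADH2 (HSD17B10) and not the HSD17B4 of the title; nearly all actives have a fitted effect of over 70% in size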
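Enzyme plus compound, 15 min room temperature; substrate mix added (NAD+ 1 mM, beta-hydroxybutyryl-CoA 90 uM final); plates read kinetically for NADH fluorescence. HADH2 was His-tagged, E. coli-derived, 20 nM.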
CRE Fsk mod – Cell signaling CRE-BLA (Fsk stim); CHO CRE-bla reporter (cAMP response element driving beta-lactamase), forskolin EC10, beta-lactamase ratio; Potency, µM (doses to about 38.2 µM), actives largely listed as activators; 71,000 compounds, 2.5% hits; active means well fitted activation curve with a large enough effect in the signal ratio, with a control signal flat, not every such curve was filed as active; inconclusive means small, poorly fitted or top-dose-only effect, or effect the other way, or a change in a side signal; the % refers to the signal ratio
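CRE-bla CHO cells stimulated with EC10 NKH 477 (water-soluble forskolin) and compound titrations, 3 h at 37C; beta-lactamase read with CCF4 after 2 h at room temperature. Activity from 460/530 nm emission ratio, AC50 values for positive or negative modulation.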
A350 autofl – qHTS Assay for Spectroscopic Profiling in A350 Spectral Region; AID 590, 2007; Compound autofluorescence, 340/450 nm, Alexa 350 dye-equivalents; stronger effect = higher value; max dye-equivalent concentration, M; 59,000 compounds, 11% hits; in the data active means max dye-equivalent concentration above about 10 nM; inconclusive means mostly about 1.1 nM to 9.6 nM
AID923 – qHTS Assay for Allosteric/Competitive Inhibitors of Caspase-1: Spectroscopic Profiling in AFC Spectral Region; 75,000 compounds, 1.1% hits; compound fluorescence, AFC spectral region (405/520 nm); Potency, µM (titrated, usually from 57.5 µM), most hits filed as activators; AID 923, 2007
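Titrations up to 57 uM read every 20 sec for 3 min (405/520 nm) with 50 nM caspase 1 and 5 uM Ac-WEHD-AFC, pH 7.5 HEPES buffer. Fluorescence-vs-time intercept gave baseline, scaled against on-plate AFC standard.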
4-MU autofl – qHTS Assay for Spectroscopic Profiling in 4-MU Spectral Region; AID 589, 2007; 59,000 compounds, 11% hits; compound autofluorescence, 340/450 nm, 4-MU equivalents; stronger effect = higher value; max dye-equivalent concentration, M; in the data active means max dye-equivalent concentration above about 10 nM; inconclusive means mostly about 1.1 nM to 9.6 nM
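Intrinsic fluorescence at 340/450 nm (ex/em) was read after 15 min at room temperature in pH 8.0, 100 mM Tris. Each compound concentration expressed as 4-MU-equivalent concentration from a six-point 4-MU standard series on each plate.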
HADH2 inhib – qHTS Assay for Inhibitors of HADH2 (Hydroxyacyl-Coenzyme A Dehydrogenase, Type II). recombinant HADH2, NADH fluorescence, beta-hydroxybutyryl-CoA. AID 886, 2007. 73,000 compounds, 3.4% hits. Potency, µM (doses to about 57.1 µM), usual class: inhibitors; further: nearly all actives have a fitted effect of over 60% in size
Target sequence (Q99714 whole entry, looked up, one chain of several): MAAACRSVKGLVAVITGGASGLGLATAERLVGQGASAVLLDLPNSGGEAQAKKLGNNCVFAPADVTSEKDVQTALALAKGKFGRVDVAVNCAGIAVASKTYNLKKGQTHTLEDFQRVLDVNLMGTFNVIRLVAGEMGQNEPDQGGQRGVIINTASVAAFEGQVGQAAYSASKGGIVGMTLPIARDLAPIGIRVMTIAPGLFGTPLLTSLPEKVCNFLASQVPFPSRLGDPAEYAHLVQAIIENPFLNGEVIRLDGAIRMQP
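NADH fluorescence (ex 360/em 450 nm) read every 30 s for 4 min; activity taken as last-minus-first time point difference. Enzyme 20 nM, NAD+ 1 mM, beta-hydroxybutyryl-CoA 90 uM, pH 9.0 Tris buffer.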
Large screens that a line does not name were inactive. Unless noted, the call rests on the fitted dose curve; in most records, active means well fitted curve in the direction sought with a large enough effect; inconclusive means small, poorly fitted or top-dose-only effect, or another doubt; inactive means no such curve, though single readings can be large; an effect the other way counts as inactive or inconclusive.

CC(C)c1nc2oc3c(NCC4CCCO4)ncnc3c2c2c1CCC2 (centres undefined)	HSD17B inhib 31.6µM, CRE Fsk mod inconclusive, A350 autofl inconclusive, HADH2 inhib 31.6µM
CC1CC(=O)c2cnc(NCC3CCCO3)nc2C1 (centres undefined)	CRE Fsk mod inconclusive
COc1ccc(CCNc2oc(-c3ccccc3OC)nc2C#N)cc1	HSD17B inhib 31.6µM, CRE Fsk mod inconclusive, A350 autofl 4.99e-08M, 4-MU autofl 3.77e-08M, HADH2 inhib 12.6µM
CCOc1ccc(-c2nc(-c3ccncc3)no2)cc1OCC	CRE Fsk mod inconclusive
COc1cc2nc(-c3cccs3)oc(=O)c2cc1OC	HSD17B inhib inconclusive, CRE Fsk mod inconclusive, A350 autofl 7.04e-07M, 4-MU autofl 6.47e-07M
CC(=O)OC[C@@H]1O[C@@H](O/N=C2/C[C@@H](O)[C@@H](O)[C@@H]3[C@@H]4C(=O)N(C5CCCCC5)C(=O)[C@H]4CC[C@@H]23)[C@H](OC(C)=O)[C@H](OC(C)=O)[C@@H]1OC(C)=O	none (no result: CRE Fsk mod, A350 autofl, 4-MU autofl)
O[C@@H](COc1cccc2ccccc12)CN1CCOCC1	A350 autofl 1.43e-08M, 4-MU autofl 1.2e-08M
CC(C)Cn1c(SCC#N)nc2ccccc2c1=O	CRE Fsk mod inconclusive
COc1ccccc1NC(=O)C1=C(C)NC2=C(C(=O)CCC2)C1c1ccc2c(c1)OCO2 (centres undefined)	HSD17B inhib inconclusive, A350 autofl 3.1e-08M, 4-MU autofl 3.6e-08M
N#Cc1c(C(F)(F)F)cc(-c2ccco2)nc1SCc1ccccn1	HSD17B inhib 32µM, CRE Fsk mod inconclusive, A350 autofl 4e-07M, 4-MU autofl 2.9e-07M
CN(C)CC[C@@H](C(=O)C(C)(C)C)c1ccccn1	none
C/C=C/OC(=O)NC(c1ccccc1)[C@]1(C(C)=O)CCOC1=O (some centres undefined)	none (no result: CRE Fsk mod, A350 autofl, 4-MU autofl)
N#Cc1ccc(CN2CCC3(CC2)CCN(C(=O)c2cc(C(F)(F)F)cc(C(F)(F)F)c2)CC3)cc1	none
C=CC1=C(C)C2=Cc3c(C=C)c(C)c4[n]3[Sn+2][n]3c(c(C)c(CCC(=O)O)c3=CC3=NC(=C4)C(C)=C3CCC(=O)O)=CC1=N2	HSD17B inhib 32µM (no result: A350 autofl, 4-MU autofl)
CCCS(=O)(=O)N1CCCC(C(=O)N2CCN(c3ccccn3)CC2)C1 (centres undefined)	HSD17B inhib 25µM
CN(C(=O)c1ccccc1Cl)c1ccccc1	none
Cc1cc(=O)oc2cc(OCCSCCN3CCOCC3)ccc12	A350 autofl 1.01e-08M, 4-MU autofl inconclusive (no result: HSD17B inhib, CRE Fsk mod, AID923, HADH2 inhib)
O=C(Cc1cccs1)Nc1ccc(N2CCOCC2)cc1	none (no result: A350 autofl, 4-MU autofl)
c1ccc2c(c1)nnn2CN1CCOCC1	none
COc1ccccc1-c1cncnc1NCc1cccs1	none
COc1ccc(N(CC(=O)Nc2cc(OC)ccc2OC)S(=O)(=O)c2c(C)nn(C)c2C)cc1	CRE Fsk mod 5µM (no result: A350 autofl, 4-MU autofl)
COc1ccc(N(CC(=O)Nc2cccc(OC)c2)S(=O)(=O)c2c(C)nn(C)c2C)cc1	none
COc1ccc(OC)c(NC(=O)c2nnn(CCc3ccccc3)c2N)c1	HSD17B inhib inconclusive, HADH2 inhib 25µM (no result: A350 autofl, 4-MU autofl)
CC1=C(C(=O)N2CCOCC2)C(c2ccccc2F)C2=C(CCCC2=O)N1 (centres undefined)	HSD17B inhib 25µM, A350 autofl 1e-06M, 4-MU autofl 8.6e-07M, HADH2 inhib 25µM
c1ccc(Nc2ncncc2-c2ccc3c(c2)OCO3)cc1	none
COc1cc(C2C(C#N)=C(C)NC3=C2C(=O)CC(C)(C)C3)cc(OC)c1O (centres undefined)	A350 autofl inconclusive, 4-MU autofl inconclusive
CC(C)=CC1C(CO)C1(C)C (centres undefined)	none (no result: CRE Fsk mod, A350 autofl, 4-MU autofl, HADH2 inhib)
COc1ccc(N(CC(=O)NC2CCCCCC2)S(=O)(=O)c2c(C)nn(C)c2C)cc1	none
CC1=C(CCC(=O)O)c2cc3nc(cc4[nH]c(cc5[nH]c(cc1n2)c(C)c5C(C)O)c(C)c4C(C)O)C(C)=C3CCC(=O)O (centres undefined)	HSD17B inhib 25µM (no result: CRE Fsk mod, A350 autofl, 4-MU autofl, HADH2 inhib)
COc1cc2nc(CN3C(=O)c4ccccc4C3=O)oc(=O)c2cc1OC	none (no result: A350 autofl, 4-MU autofl)
CSCCC(NC(=O)C1CCC(C)CC1)C(=O)N1CCN(c2ccccn2)CC1 (centres undefined)	HSD17B inhib 25µM
COc1ccc(-c2nnc(-c3ccc(Br)o3)o2)cc1OC	HSD17B inhib inconclusive, CRE Fsk mod inconclusive, A350 autofl inconclusive, 4-MU autofl inconclusive
Cc1cc(-c2ccccc2N)n[nH]1	HSD17B inhib 25.1µM, A350 autofl inconclusive, 4-MU autofl inconclusive
Cc1ccc(-n2ncc3c(=O)n(CC(=O)N4CCCCCC4)cnc32)cc1	HSD17B inhib 32µM, CRE Fsk mod inconclusive, A350 autofl inconclusive, 4-MU autofl inconclusive
COc1ccc(N/C=C2/CCCCC2=O)cc1	A350 autofl inconclusive, 4-MU autofl inconclusive
COc1cc2c(=O)n(Cc3ccco3)c(=O)n(CC(=O)c3cccc(Br)c3)c2cc1OC	CRE Fsk mod 4µM
COc1ccc(CCC(=O)Nc2nc3c(s2)CN(C)CC3)cc1OC	A350 autofl 1.61e-08M, 4-MU autofl 1.07e-08M
CCOc1ccc(Nc2oc(-c3ccco3)nc2C#N)cc1	HSD17B inhib inconclusive, CRE Fsk mod inconclusive, A350 autofl 3.84e-08M, 4-MU autofl 5.98e-08M, HADH2 inhib inconclusive
CC(C)Cn1cnc2c(Sc3c([N+](=O)[O-])ncn3C)nc(N)nc21	none
Cc1cc(-c2cccs2)n[nH]1	none (no result: A350 autofl, 4-MU autofl)
C/C1=C2N=C(/C=C3N=C(/C(C)=C4\[N-]C(C)(C5N=C1C(C)(CCC(=O)NCC(C)OP(=O)([O-])O[C@H]1C(O)C(n6cnc7cc(C)c(C)cc76)O[C@@H]1CO)C5CC(N)=O)C(C)(CC(N)=O)C4CCC(N)=O)C(C)(CC(N)=O)C\3CCC(N)=O)C(C)(C)C/2CCC(N)=O.[CH2-]C1OC(n2cnc3c(N)ncnc32)C(O)C1O.[Co] (some centres undefined)	none (no result: CRE Fsk mod, A350 autofl, AID923, 4-MU autofl, HADH2 inhib)
O=C(Nc1ccc2c(c1)OCO2)C1CCN(S(=O)(=O)c2cccs2)CC1	CRE Fsk mod 3.16µM
COc1ccccc1-c1nc(C#N)c(NCc2ccc(F)cc2)o1	HSD17B inhib 31.6µM, CRE Fsk mod 12.6µM, A350 autofl 1.59e-08M, 4-MU autofl 1.17e-08M, HADH2 inhib inconclusive
Cc1coc(NC(=O)CSc2nc(-c3ccncc3)cc(C(F)(F)F)c2C#N)n1	A350 autofl 5.8e-08M, 4-MU autofl 7.2e-08M
C=CCN1CC(c2nc3ccccc3n2CCOc2ccccc2)CC1=O (centres undefined)	CRE Fsk mod inconclusive, A350 autofl 1.24e-08M, 4-MU autofl inconclusive
